Source: PubChem
AI-2 QS mod: modulates the Vibrio harveyi AI-2 quorum sensing system; activity change, % at 7.5 µM; AID 2094; 0.4% of 300,000 active; Vibrio harveyi JMH597 AI-2 luminescence/OD600 ratio, 9 h; hits give low values; strain lacks LuxN and CqsS sensors; 0 = neutral-control median; in the data active = activity change below about -75%, passing the limit was not always enough; inconclusive = no clear call, values can overlap the other calls;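 also: luminescence divided by OD600 gain over 9 h not by final OD600 alone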
CHT inh: human CHT choline transport inhibition. 0.86% of 310,000 active. Q9GZV3. B-score at 10 µM. CHT-expressing cells, membrane potential dye, choline response; hits give low values. AID 488975;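 active = B-score over 3 SD under the library average, and starting fluorescence ratio not unusually high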;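 also: choline stimulus applied at its EC90 after an EC20 pre-addition; B-score computed on integrated fluorescence ratio after choline addition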
PREPL inh: human PREPL enzyme inhibition. recombinant PREPL, fluorescence polarization activity-based probe. inhibition, % at 5.96 µM. 0.68% of 320,000 active; in the data active = inhibition above about 43%;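 also: 0% = enzyme with DMSO and 100% = wells lacking enzyme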
CHT PAM: allosteric activators of human choline transporter CHT; Q9GZV3; CHT-expressing cells, membrane potential dye, choline EC20; hits give high values; LV-AA mutant CHT in HEK293 cells; B-score at 10 µM; 0.49% of 310,000 active; AID 488977;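 active = initial fluorescence not abnormally high and integrated response B-score, plate-corrected, over 3 SD above library mean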
ALR inh: blocks human ALR sulfhydryl oxidase activity; P55789; purified ALR, DTT oxidation, H2O2 HRP-luminol luminescence; inhibition, % (no concentration beside the values); 3.8% of 290,000 active; AID 485317;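 active = mean replicate inhibition above about 79%, with every replicate also reaching it, limit read from the data; inconclusive = only one of the two criteria met; inactive = mean below limit and not every replicate reaching it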
Target sequence (P55789 whole entry, looked up): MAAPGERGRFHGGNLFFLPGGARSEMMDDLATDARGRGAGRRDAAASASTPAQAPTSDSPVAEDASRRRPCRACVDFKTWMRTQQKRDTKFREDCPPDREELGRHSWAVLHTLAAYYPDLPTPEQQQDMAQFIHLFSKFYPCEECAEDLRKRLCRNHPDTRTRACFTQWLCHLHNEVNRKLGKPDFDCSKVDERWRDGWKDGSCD
* = called active by the depositor. Most compounds without a hit are left out; they make up all but 5% or so of the library.

Results for O=C(CSCc1ccc(Cl)cc1)Nc1cc([N+](=O)[O-])ccc1O ?
AI-2 QS mod: 3.2; CHT inh: -8.15*; PREPL inh: 0.1; CHT PAM: inactive; ALR inh: -16.5

Results for O=C(NCC1CCCO1)c1cc2c([nH]c3ccccc32)c(-c2cccc(Cl)c2)n1 (stereo not given) ?
AI-2 QS mod: 1.2; CHT inh: inactive; PREPL inh: 3.9; CHT PAM: inactive; ALR inh: 2.5

How did COC(=O)c1cccc(NC(=S)NCc2ccc(F)cc2)c1 do in these assays?
AI-2 QS mod: -59.0; CHT inh: inactive; PREPL inh: -12.3; CHT PAM: inactive; ALR inh: -1.2

What do the screens show for `c1ccc(CCn2nnnc2CN2CCc3ccccc32)cc1`?
CHT inh: inactive; PREPL inh: 5.8; CHT PAM: inactive; ALR inh: 99.4*

What do the screens show for `O=C(NCCO)c1ccc2[nH]c3c(c2c1)CCCC3`?
AI-2 QS mod: 7.6; CHT inh: inactive; PREPL inh: 10.0; CHT PAM: inactive; ALR inh: -8.1

Results for COc1ccc(C(=O)CSc2nnc(CNC(=O)c3ccc(S(=O)(=O)N(C)C)cc3)o2)cc1 ?
AI-2 QS mod: 1.7; CHT inh: inactive; PREPL inh: -5.5; CHT PAM: inactive; ALR inh: 98.0*

Results for COc1ccc(Cl)cc1C(=O)NNC(=O)c1ccncc1 ?
AI-2 QS mod: 11.0; CHT inh: inactive; PREPL inh: -0.8; CHT PAM: inactive; ALR inh: -0.2

How did CCN(CC)S(=O)(=O)c1ccc2c(c1)[nH]c(=S)n2CC do in these assays?
AI-2 QS mod: 16.3; CHT inh: inactive; PREPL inh: 6.0; CHT PAM: inactive; ALR inh: -2.5

Results for NC1=NC(=O)/C(=C/c2cn(CCC(=O)O)nc2-c2ccc(Cl)cc2)S1 ?
AI-2 QS mod: 18.3; CHT inh: inactive; PREPL inh: 9.6; CHT PAM: inactive; ALR inh: 98.1*

How did CC(C)(C)c1ccc(C(=O)c2cn[nH]c2-c2ccccc2O)cc1 do in these assays?
AI-2 QS mod: -91.7*; CHT inh: inactive; PREPL inh: 9.9; CHT PAM: inactive; ALR inh: 20.6

Results for COc1ccc(/C=N\NC(=O)CCN2CCN(c3ccccc3)CC2)cc1OC ?
AI-2 QS mod: 10.4; CHT inh: inactive; PREPL inh: 16.3; CHT PAM: inactive; ALR inh: 98.0*

How did Cc1[nH]c(-c2ccccn2)nc(=S)c1Cl do in these assays?
AI-2 QS mod: -88.2*; CHT inh: inactive; PREPL inh: 9.1; CHT PAM: inactive; ALR inh: 49.5

Results for CCc1c(C)c2cc(Cl)c(O)c(CN3CCCCC3)c2oc1=O ?
AI-2 QS mod: 23.9; CHT inh: inactive; PREPL inh: 3.1; CHT PAM: inactive; ALR inh: 98.3*

How did CC(=O)C1=C(O)C(=O)N(c2ccc(Br)cn2)C1c1ccc(Br)cc1 (stereo not given) do in these assays?
AI-2 QS mod: 13.6; CHT inh: inactive; PREPL inh: 1.7; CHT PAM: inactive; ALR inh: 97.1*

What do the screens show for `Cc1ccc(C(=O)NC(=S)NNS(=O)(=O)c2ccccc2)cc1`?
AI-2 QS mod: -3.9; CHT inh: inactive; PREPL inh: 5.1; CHT PAM: inactive; ALR inh: 98.3*

How did COc1cc(/C=N/NC(=O)c2cccc(N3CCCC3=O)c2)ccc1O do in these assays?
AI-2 QS mod: 10.5; CHT inh: inactive; PREPL inh: 18.3; CHT PAM: inactive; ALR inh: 99.5*

What do the screens show for `Cc1cc(C)c(OCC(=O)N/N=C/c2ccc3c(c2)OCO3)c(C)c1`?
AI-2 QS mod: 9.4; CHT inh: inactive; PREPL inh: -2.9; CHT PAM: inactive

Results for C[C@@H]1CC[C@H]2C(=O)N3[C@@H](CC[C@@H](C)[C@@H]3c3ccc(Br)cc3)C(=O)N2[C@H]1c1ccc(Br)cc1 ?
AI-2 QS mod: 17.0; CHT inh: inactive; PREPL inh: 4.5; CHT PAM: inactive; ALR inh: -0.8

How did CNC(=O)COc1coc(CN2CCN(Cc3ccccc3)CC2)cc1=O do in these assays?
AI-2 QS mod: 11.7; CHT inh: inactive; PREPL inh: -0.1; CHT PAM: inactive; ALR inh: -4.4

How did O=C(N[C@@H](Cc1ccccc1)C(=O)N[C@@H](Cc1ccccc1)C(=O)O)OCc1ccccc1 do in these assays?
AI-2 QS mod: 18.4; CHT inh: inactive; PREPL inh: 1.9; CHT PAM: inactive
